Common to all, as to test: NCI-60 one-dose screen, 48 h (100 = growth as untreated, 0 = no growth, -100 = all killed)
What all share (conditions): 10 µM unless noted

Assay [1] has as its system DU-145 prostate.
In assay [2] the test system is K-562 leukemia.
Assay [3] deals with MALME-3M melanoma.
In assay [4] the test system is MDA-MB-231 breast.
The subject of assay [5] is RXF 393 renal.
The subject of assay [6] is SF-268 CNS.
For assay [7], the system named is SF-295 CNS.
The subject of assay [8] is SF-539 CNS.
The test system of assay [9] is UACC-257 melanoma.
For assay [10], the system named is M14 melanoma.
The test system of assay [11] is HCT-15 colon.
For assay [12], the system named is HT29 colon.
The subject of assay [13] is SNB-75 CNS.
Assay [14] deals with SNB-19 CNS.
Assay [15] concerns U251 CNS.
In assay [16] the test system is PC-3 prostate.
Assay [17] deals with SK-MEL-5 melanoma.
Assay [18] deals with UACC-62 melanoma.
Assay [19] relates to LOX IMVI melanoma.
Assay [20] has as its system SK-MEL-28 melanoma.

Among the data in PubChem BioAssay (NCI) are growth values, retold here.

The panel holds about 83,000 compounds, 20% with a hit somewhere; the sample as a whole holds those more often.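 Interpretation: 100, growth as untreated; towards 0, rising growth inhibition; 0, no net growth; 0 to -100, cell death. Compounds scoring below 10 were considered active.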 A number with no mark means an inactive call. Activity calls are given as the source filed them.

Turning to `O=C1COCCN1c1ccc(NCc2cn(Cc3ccccc3)c3ccccc23)cc1`, the growth in assay [1] is 102%; in assay [2], 57.3%; in assay [3], 95.9%; in assay [4] it was 86.7%; in [5] it was 46.8%; in assay [6] it was 91.9%. Besides, the growth in assay [7] was 61.7%; in [8], 91.8%; in assay [9] it was 75.4%; in assay [10], 90.2%; in assay [11], 90.7%; in assay [12], 109%. Moreover, the growth in assay [13] is 81.7%; in [14], 93.2%; in assay [15], 86.8%; in [16] it was 89%; in assay [17] it was 91.5%; in assay [18] it was 21.6%. For the same compound, the growth in assay [19] is 92%; in [20], 102%.
For `C#C[C@]1(O)CC[C@H]2[C@@H]3CC=C4c5nc(Nc6ccccc6[N+](=O)[O-])sc5CC[C@]4(C)[C@H]3CC[C@@]21C`, the growth in assay [1] was 55.3%; in assay [2] it was 8.86% (active); in assay [3], 51.7%; in assay [4], 52.4%; in assay [5] it was -44% (active); in assay [6], 52.8%. Further, the growth in assay [7] is -46.1% (active); in assay [8] it was -31.5% (active); in [9], 73%; in [10], -23.1% (active); in assay [11], 35.3%; in assay [12], 55.7%. Moreover, the growth was 17.9% in assay [13]; 76.6% in [14]; 39.7% in assay [15]; 41.8% in [16]; 60.6% in assay [17]; 67.8% in [18]. For the same compound, the results for the growth in assay [19] and in assay [20] were 73.1% and 62.1%, respectively.
Regarding `Cc1ccc(NC(=O)N[C@@H](Cc2cc(F)cc(F)c2)C(=O)N[C@@H]2C(=O)N3CCC[C@H]3C(=O)N3CCOC[C@H]3C(=O)N[C@@H](C)C(=O)N3C[C@H](C)C[C@H]3C(=O)O[C@H]2C)cc1`, the growth in assay [1] was 31.2%; in assay [2] it was 17.2%; in assay [3] it was 33.6%; in [4] it was 9.97% (active); in assay [5], 36.9%; in assay [6], 28.5%. Besides, the growth in [7] is 12.7%; in assay [8], 47.6%; in [9], 20.9%; in assay [10], 26.9%; in assay [11] it was 32.9%; in [12], 32.4%. Further, the growth in assay [13] was 16.9%; in assay [14], 21.5%; in [15], 27.1%; in [16] it was 19.1%; in assay [17], 10.6%; in assay [18], 26.3%. In addition, the values for the growth in assay [19] and in [20] were 38.3% and 42.3%, respectively.
For `COc1ccc(NC(=O)Nc2ccc(-c3cccnc3)cc2N2CCC(CO)CC2)cc1`, the growth in assay [1] was 55.3%; in [2] it was 24.8%; in assay [3], 67.2%; in assay [4] it was 34.2%; in assay [5] it was 13.1%; in [6] it was 52.5%. Also, the growth was 32% in assay [7]; 15.1% in assay [8]; 46.6% in assay [9]; 63.3% in assay [10]; 43.7% in assay [11]; 9.77% (active) in [12]. Also, the growth in [13] was 51.3%; in [14] it was 49.3%; in [15], 33%; in assay [16] it was 83.7%; in [17] it was -38.3% (active); in assay [18] it was 68.7%. For the same compound, the growth in assay [19] is 71.9%; in assay [20], 18.7%.
In the case of `Cc1cc(C)c(O)c(CNCCCNCc2cc(C)cc(C)c2O)c1`, the growth was 87.8% in [1]; 15.3% in assay [2]; -65.9% (active) in assay [3]; 35.8% in assay [4]; 47.9% in [5]; 74.7% in assay [6]. For the same compound, the growth was 30.3% in [7]; -11.8% (active) in assay [8]; 4.87% (active) in [9]; -65.8% (active) in assay [10]; 34.9% in [11]; 70.9% in assay [12]. Moreover, the growth in [13] is 59.6%; in assay [14] it was 68.9%; in assay [15] it was 51.3%; in assay [16], 64.8%; in [17] it was 61.9%; in assay [18], 12.6%. For the same compound, the growth was 39.8% in assay [19] and 62.4% in [20].
As for `Fc1cc2[nH]ncc2c2c3c(c(-c4cn[nH]c4C(F)(F)F)nc12)C1CCC3C1` (stereo not given), the growth in assay [1] is 4.96% (active); in assay [2], 19.4%; in assay [3], 9.41% (active); in assay [4] it was -5.18% (active); in assay [5], -89.8% (active); in [6], 3.13% (active). The growth was 8.79% (active) in assay [7]; -32.4% (active) in [8]; 0.635% (active) in assay [9]; -6.09% (active) in [10]; 9.48% (active) in assay [11]; 13% in assay [12]. The growth is -4.22% (active) in [13]; 10.1% in [14]; 4.85% (active) in assay [15]; 14% in assay [16]; -28.8% (active) in assay [17]; -18.5% (active) in assay [18]. Besides, the growth in assay [19] is 0.44% (active); in assay [20], -0.348% (active).
For the compound `CCOc1ccc2sc(NS(=O)(=O)c3ccc(N)cc3)nc2c1`, the growth in assay [1] was 119%; in assay [2], 103%; in assay [3] it was 118%; in assay [4] it was 106%; in assay [5], 104%; in assay [6], 110%. Also, the growth in assay [7] is 109%; in assay [8], 99.5%; in assay [9] it was 111%; in assay [10] it was 109%; in assay [11], 107%; in [12], 109%. Also, the growth in assay [13] is 98.2%; in assay [14], 103%; in assay [15] it was 99.5%; in assay [16], 119%; in assay [17] it was 106%; in assay [18], 93%. The growth in assay [19] is 105%; in assay [20] it was 117%.
Regarding `COc1ccc2c(c1)C(C)Cc1c(Cl)nc(C)nc1N2C` (stereo not given), the growth is 34% in [1]; 11.7% in assay [2]; 80.7% in assay [3]; 19% in assay [4]; -0.792% (active) in assay [5]; 43.2% in assay [6]. The growth in [7] is 7.77% (active); in assay [8] it was 4.64% (active); in [9] it was 78.1%; in [10], 13.5%; in assay [11], 18.4%; in assay [12], -13.3% (active). In addition, the growth is 39.3% in [13]; 24.7% in assay [14]; 21.9% in assay [15]; 14.8% in [16]; 24% in [17]; 27% in assay [18]. In addition, the growth in assay [19] is 43.7%; in [20] it was 80.1%.
